Laboratory results taken from PubChem BioAssay (NCATS).
Several values for one entry are separate records, joined by “and”; a condition that tells them apart may be missing. Identical values can stand only once. Inconclusive results are not listed. A call without a number means that no potency is given here. Activity calls are given as the source filed them. The call rests on the fitted dose curve; in most records, active means well fitted curve in the direction sought with a large enough effect; inconclusive means small, poorly fitted or top-dose-only effect, or another doubt; inactive means no such curve, though single readings can be large; an effect the other way counts as inactive or inconclusive.

Legend:
[1] = tested on: Zika virus NS2B-NS3 protease (unlinked); experiment: Optimization of GU AMC qHTS for Zika virus inhibitors: Unlinked NS2B-NS3 protease assay (AID 1347151); details: recombinant ZIKV NS2B-NS3 protease, fluorogenic AMC substrate; series mostly up to 52.5 µM; further: nearly all actives have a fitted effect of over 80% in size
Method in brief: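 Fluorescence read-out (340 nm ex / 450 nm em) of AMC peptide cleavage, taken immediately and after 15 min at room temperature (~20% conversion). Enzyme was the unlinked NS2B–NS3 complex at 25 nM in Tris pH 8.0 buffer.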

[2] = tested on: Zika virus NS2B-NS3 protease; experiment: Primary screen GU AMC qHTS for Zika virus inhibitors (AID 1347154); details: Zika NS2B-NS3 unlinked protease, AMC fluorogenic substrate; series mostly up to 54.1 µM; further: nearly all actives have a fitted effect of over 70% in size; further: potency means the concentration at half of the fitted maximal effect
Method in brief: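 Fluorogenic AMC-substrate cleavage by noncovalent NS2B-NS3 protease complex (25 nM, pH 8.0 Tris buffer with Tween 20) followed for 15 minutes at room temperature (~20% conversion). Percent inhibition from ex340/em450 signal change, fitted by 4-parameter Hill equation.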

[3] = tested on: Zika virus NS2B-NS3 protease (linked construct); experiment: Confirmatory screen NINDS AMC qHTS for Zika virus inhibitors (AID 1347152); details: Purified linked NS2B-NS3, AMC substrate fluorescence; series mostly up to 56.6 µM; further: potency means the concentration at half of the fitted maximal effect; nearly all actives have a fitted effect of over 70% in size
Method in brief: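 Linked NS2B-NS3 1 nM, Tris pH 8.0/0.01% Tween 20; cpd 15 min RT dark; + Nle-KRR-AMC 10 µM (Km 18.3 µM); read 0 and 15 min, 340/450 nm; %inh vs controls, 4-param Hill.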

[4] = tested on: Zika virus NS2B-NS3 protease (unlinked complex); experiment: Primary screen GU Rhodamine qHTS for Zika virus inhibitors: Unlinked NS2B-NS3 protease assay (AID 1347159); details: Recombinant ZIKV NS2B-NS3 protease, Rhodamine110 substrate fluorescence; series mostly up to 107 µM; further: nearly all actives have a fitted effect of over 60% in size; further: potency means the concentration at half of the fitted maximal effect
Method in brief: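 Unlinked NS2B/NS3, 25 nM; Rhod110 peptide, 1.5 microM; compounds, up to 114 microM. Reaction run 15 min at RT in 10 mM Tris-HCl pH 8.0, 0.01% Tween 20; kinetic fluorescence change fitted with a 4-parameter Hill model.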

[5] = molecular target: N-terminal Xaa-Pro-Lys N-methyltransferase 1 (Homo sapiens) (UniProt Q9BV86); experiment: qHTS Assay for Inhibitors of N-terminal methyltransferase 1 (NTMT1): LOPAC validation of the NTMT1 SAHH-coupled ThioGlo3 Assay (AID 1347143); details: recombinant NTMT1, SAHH-coupled ThioGlo3 fluorescence; series mostly up to 114 µM;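 further: SAH from peptide methylation measured as thiol fluorescence via SAHH coupling and ThioGlo3; nearly all actives have a fitted effect of over 70% in size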; further: potency means the concentration at half of the fitted maximal effect
Sequence of N-terminal Xaa-Pro-Lys N-methyltransferase 1 (Homo sapiens) (Q9BV86 whole entry, looked up): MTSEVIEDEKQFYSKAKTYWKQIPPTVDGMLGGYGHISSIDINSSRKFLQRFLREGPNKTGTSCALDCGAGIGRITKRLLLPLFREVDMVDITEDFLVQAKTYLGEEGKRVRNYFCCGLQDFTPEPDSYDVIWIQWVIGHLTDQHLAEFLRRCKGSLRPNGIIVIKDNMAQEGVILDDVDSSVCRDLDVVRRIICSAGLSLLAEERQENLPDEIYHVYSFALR
Method in brief: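 NTMT1 125nM + cpds (various conc.), 1 min RT; add SAM 100uM/SAHH 10uM/ThioGlo3 15uM (addition mix). SAHH-coupled thiol detection, Ex340/Em450, t0 and 30 min RT; signal normalized to background. LOPAC 1280-cpd pilot.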

Furin (Homo sapiens) = Furin (Homo sapiens) (UniProt P09958); experiment: Furin counterscreen qHTS for Zika virus inhibitors (AID 1347149); details: furin enzymatic counterscreen, fluorogenic substrate; series mostly up to 57.5 µM; further: nearly all actives have a fitted effect of over 70% in size; further: potency means the concentration at half of the fitted maximal effect
Sequence of Furin (Homo sapiens) (P09958 whole entry, looked up): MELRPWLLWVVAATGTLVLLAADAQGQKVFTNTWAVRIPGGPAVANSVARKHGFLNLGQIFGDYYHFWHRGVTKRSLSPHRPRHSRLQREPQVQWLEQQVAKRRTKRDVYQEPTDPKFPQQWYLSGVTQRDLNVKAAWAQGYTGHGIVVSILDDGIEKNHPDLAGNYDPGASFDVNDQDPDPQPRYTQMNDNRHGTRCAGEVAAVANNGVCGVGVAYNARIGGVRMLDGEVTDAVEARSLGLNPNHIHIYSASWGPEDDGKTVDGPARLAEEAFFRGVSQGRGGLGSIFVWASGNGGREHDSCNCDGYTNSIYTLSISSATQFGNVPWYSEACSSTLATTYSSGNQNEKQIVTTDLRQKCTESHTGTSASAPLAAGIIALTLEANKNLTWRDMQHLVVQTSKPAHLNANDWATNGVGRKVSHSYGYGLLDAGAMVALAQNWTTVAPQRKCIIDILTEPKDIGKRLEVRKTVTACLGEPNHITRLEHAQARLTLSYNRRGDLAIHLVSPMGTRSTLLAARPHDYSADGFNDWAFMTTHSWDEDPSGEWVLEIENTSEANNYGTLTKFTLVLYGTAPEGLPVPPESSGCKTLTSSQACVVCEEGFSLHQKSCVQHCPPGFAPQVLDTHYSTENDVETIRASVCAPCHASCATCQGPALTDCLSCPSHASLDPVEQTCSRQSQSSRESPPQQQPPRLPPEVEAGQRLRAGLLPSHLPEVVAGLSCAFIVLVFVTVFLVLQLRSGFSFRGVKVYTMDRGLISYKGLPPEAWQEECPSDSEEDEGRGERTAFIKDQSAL
Method in brief: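 Counterscreen measures cleavage of 2 microM BOC-RVRR-AMC, below its ~15 microM Km, by 5 nM full-length human furin at pH 7.0 after a 15-min compound preincubation. Inhibition derives from the 15-min fluorescence increase at 37C.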

[6] = Confirmatory screen GU Rhodamine qHTS for Zika virus inhibitors qHTS (AID 1347157); details: purified enzyme assay, Rhodamine110 substrate fluorescence, 15 min
Method in brief: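 In dose–response format, inhibition of unlinked protease (25 nM) was measured with 1.5 microM bis-peptide Rhodamine110 substrate. Aprotinin served as the intraplate control.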

CC(C)NC[C@H](O)c1ccc(O)c(O)c1
Potency [1]: inactive
Potency [2]: inactive

CC(C)(O)c1ccccc1CC[C@@H](SCC1(CC(=O)O)CC1)c1cccc(/C=C/c2ccc3ccc(Cl)cc3n2)c1
Potency [3]: 27.1 µM (active)
Potency [4]: 3.16 µM (active)

C#CCN(C)Cc1ccccc1
Potency [1]: inactive
Potency [2]: inactive

CC1=C(CC(=O)O)c2cc(F)ccc2/C1=C\c1ccc(S(C)=O)cc1 (stereo not drawn)
Potency [1]: inactive
Potency [2]: inactive

CCCCc1ncc(/C=C(\Cc2cccs2)C(=O)O)n1Cc1ccc(C(=O)O)cc1
Potency [5]: inactive
Potency [1]: inactive
Potency [2]: inactive
Potency [4]: inactive

N[C@H](C(=O)O)c1ccc(O)cc1
Potency (Furin (Homo sapiens)): inactive
Potency [1]: inactive
Potency [2]: inactive

CSc1ccc2c(c1)C(N1CCN(C)CC1)Cc1ccccc1S2 (stereo not drawn)
Potency [1]: inactive
Potency [2]: inactive

CC12CCC(CC1)C(C)(C)O2
Potency [2]: inactive

CC[N+](CC)(CC)CCOc1ccc(/C=C/c2ccccc2)cc1
Potency [5]: 39.8 µM (active)
Potency [2]: inactive

CN(C)CCCN1c2ccccc2CCc2ccccc21
Potency [1]: inactive
Potency [2]: inactive

CN1CCC[C@@H]1Cc1c[nH]c2ccc(CCS(=O)(=O)c3ccccc3)cc12
Potency [1]: inactive
Potency [2]: inactive
Potency [4]: inactive

C[C@@H](O)[C@H](N)C(=O)O
Potency [2]: inactive

CC(C(O)c1ccc(O)cc1)N1CCC(Cc2ccccc2)CC1 (stereo not drawn)
Potency [5]: inactive
Potency [1]: inactive
Potency [2]: inactive
Potency [4]: inactive

C=Cc1c(C)c2cc3[nH]c(cc4nc(cc5nc(cc1[nH]2)C(C)=C5CCC(=O)O)C(CCC(=O)O)=C4C)c(C)c3C=C
Potency [5]: 39.8 µM (active)
Potency [2]: inactive

Cc1cc(C(C#N)c2ccc(Cl)cc2)c(Cl)cc1NC(=O)c1cc(I)cc(I)c1O (stereo not drawn)
Potency (Furin (Homo sapiens)): 7.64 µM (active) and 13.9 µM (active)
Potency [3]: 11.1 µM (active)
Potency [2]: 3.98 µM (active)
Potency [6]: 1.75 µM (active) and 1.56 µM (active)
Potency [4]: 1.78 µM (active)

OCCN1CCN(CCCN2c3ccccc3Sc3ccc(Cl)cc32)CC1
Potency [1]: inactive
Potency [2]: inactive

Cn1cc[nH]c1=S
Potency [2]: inactive

c1ccc2c(CC3=NCCN3)cccc2c1
Potency [2]: inactive

CNC(=O)Oc1ccc2c(c1)[C@]1(C)CCN(C)[C@@H]1N2C
Potency [1]: inactive
Potency [2]: inactive
Potency [4]: inactive

CCN(CC)CCNC(=O)c1c(C)[nH]c(/C=C2\C(=O)Nc3ccc(F)cc32)c1C
Potency [1]: inactive
Potency [2]: inactive

C[C@]12C[C@H](O)[C@H]3[C@@H](CCC4=CC(=O)CC[C@@]43C)[C@@H]1CC[C@@H]2C(=O)CO
Potency [1]: inactive
Potency [2]: inactive

CC1CC(OC(=O)C(O)c2ccccc2)CC(C)(C)N1C (stereo not drawn)
Potency [2]: inactive

CC(=O)c1ccc2c(c1)N(CCCN(C)C)c1ccccc1S2
Potency [1]: inactive
Potency [2]: inactive

CN(C)CCCN1c2ccccc2Sc2ccc(Cl)cc21
Potency [1]: inactive
Potency [2]: inactive

O=C1c2c(O)cccc2Cc2cccc(O)c21
Potency [2]: inactive

CCCc1c(OCCCCc2nn[nH]n2)ccc(C(C)=O)c1O
Potency [2]: inactive

NC1CCN(c2cccc(Cl)n2)CC1
Potency [2]: inactive

C=CCn1c(=O)n([C@@H]2O[C@H](CO)[C@@H](O)[C@H]2O)c2nc(N)[nH]c(=O)c21
Potency [2]: inactive

CC(O)CN(CCN(CC(C)O)CC(C)O)CC(C)O (stereo not drawn)
Potency [2]: inactive

CCCOC(=O)c1ccccc1
Potency [2]: inactive

NCC(=O)CCC(=O)O
Potency [2]: inactive

CCC(=O)c1ccc(O)cc1
Potency [2]: inactive

CC(O)COc1ccccc1 (stereo not drawn)
Potency [2]: inactive

COc1ccc(S(=O)(=O)Nc2nnc(CC(C)C)s2)cc1
Potency [2]: inactive

Cc1cc(O)cc2c1O[C@](C)(CCC[C@H](C)CCC[C@H](C)CCCC(C)C)CC2
Potency [2]: inactive

O=S(=O)(O)NC1CCCCC1
Potency [2]: inactive

CC1(C)Oc2ccc(C#N)cc2[C@@H](N2CCCC2=O)[C@@H]1O
Potency [2]: inactive

O=c1cc[nH]c(=O)[nH]1
Potency [2]: inactive

O=C1NS(=O)(=O)c2ccccc21
Potency [2]: inactive

CC(=O)CCC(=O)O
Potency [2]: inactive

CCCCOC(=O)c1ccc(O)cc1
Potency [2]: inactive

N[C@H]1C(O)O[C@H](CO)[C@@H](O)[C@@H]1O (stereo partly drawn)
Potency [2]: inactive

CN1[C@@H]2CC[C@H]1CC(OC(=O)C(O)c1ccccc1)C2 (stereo partly drawn)
Potency [2]: inactive

Cc1c(Cl)cccc1Nc1ccccc1C(=O)O
Potency [2]: inactive

NC(=O)c1ncn([C@@H]2O[C@H](CO)[C@@H](O)[C@H]2O)c1N
Potency [2]: inactive

Cc1cc(CC(=O)O)n(C)c1C(=O)c1ccc(Cl)cc1
Potency [2]: inactive

COc1ccccc1O
Potency [2]: inactive

CC(=O)Oc1ccc(C2(c3ccc(OC(C)=O)cc3)C(=O)Nc3ccccc32)cc1
Potency [2]: inactive

COC(=O)[C@H]1[C@H]2C[C@@H]3c4[nH]c5cc(OC)ccc5c4CCN3C[C@H]2C[C@@H](OC(=O)COc2ccc(OC)cc2)[C@@H]1OC
Potency [2]: inactive
